The campaign covered roughly 350,000 compounds. About 450 (0.13%) were called active. How the calls were made is not given here. Only a sample is shown. Potency and affinity values are given separately.
Assay: inhibitors of VEEV TC-83 cytopathic effect, confirmation, Vero cells (AID 588727)
Conditions: VEEV TC-83 cytopathic effect inhibition, at 20 µM; stronger effect = higher value unless noted

| SMILES | inhibition | outcome |
| --- | --- | --- |
| CNC(=O)/C(C#N)=C/c1cn(CC(=O)OC)c2ccccc12 | 0.69% (inactive) | – |
| COc1cc2cc(C(=O)O)[nH]c2c(OC)c1OC | 0.1% (inactive) | – |
| COc1ccc(OC)c2[nH]c(C(=O)N3CCC(C(=O)O)CC3)cc12 | 0.69% (inactive) | – |
| COC(=O)c1cc(S(=O)(=O)N2CCN(c3ccc([N+](=O)[O-])cc3)CC2)c[nH]1 | 3.14% (inactive) | – |
| O=S(=O)(/C=C/c1ccccc1)Oc1ccccc1 | inactive | – |
| Cc1c(C)n(CCCN(C)C)c2ncnc(Nc3ccccc3)c12 | 1.72% (inactive) | – |
| COc1ccccc1Nc1ncnc2c1c(C)c(C)n2CCO | 0.65% (inactive) | – |
| CCOc1ccc(NC(=O)CN(C)C(=O)CCC2CCCCC2)cc1OCC | 2.6% (inactive) | – |
| NNc1nc(-c2ccccc2Cl)c2cc(Br)ccc2n1 | 1.08% (inactive) | – |
| O=C(CCC1CCCN(C(=O)CCN2CCCCC2=O)C1)NCc1ccccc1F (stereo not drawn) | 0.405% [measured here: 10K pilot screen inhibition, stronger effect = higher value] | inactive |
| C=CCN1C(=O)c2ccc(C(=O)NCCc3ccc(OC)c(OC)c3)cc2C1=O | 0.34% (inactive) | – |
| CC1CCCCC1NC(=O)COCc1cc(-c2cccs2)on1 (stereo not drawn) | inactive | – |
| Cc1cc(C(=O)Cn2nnc3ccccc3c2=O)c(C)n1-c1c(C)n(C)n(-c2ccccc2)c1=O | inactive | – |
| COc1ccc(-n2c(C)cc(C(=O)Cn3nnc4ccccc4c3=O)c2C)cc1 | 1.42% (inactive) | – |
| CC1Sc2ccc(S(=O)(=O)CCC(=O)N3CCCC3)cc2NC1=O (stereo not drawn) | 2.36% (inactive) | – |
| O=C(CSc1nc(-c2ccccc2Cl)ns1)c1ccc(Cl)cc1 | 1.15% (inactive) | – |
| COC(=O)c1ccc(N/C(=N/S(=O)(=O)c2ccccc2)c2ccccc2)cc1 | 1.58% (inactive) | – |
| CCC(C)N=Cc1c(Nc2ccccc2)nc2c(C)cccn2c1=O (stereo not drawn) | inactive | – |
| CCCC[C@H]1COCCS(=O)(=O)N1Cc1cccc([N+](=O)[O-])c1 | inactive | – |
| O=C(NCc1cccnc1)/C(=C\c1ccc(-c2ccc(Cl)c(Cl)c2)o1)S(=O)(=O)c1ccccc1 | 0.29% (inactive) | – |
| O=C(NCc1cccnc1)/C(=C/c1ccc(-c2cccc(Cl)c2)o1)S(=O)(=O)c1ccccc1 | 9.73% (inactive) | – |
| O=C(CCNC(=O)c1ccc([N+](=O)[O-])cc1)NC1CCCc2ccccc21 (stereo not drawn) | 9.16% (inactive) | – |
| O=C(NC1CCCc2ccccc21)c1ccc(Br)cc1 (stereo not drawn) | 0.82% (inactive) | – |
| O=C(Cc1ccc(Br)cc1)NC1CCCc2ccccc21 (stereo not drawn) | 3.28% (inactive) | – |

| SMILES | inhibition | outcome |
| --- | --- | --- |
| O=C(CCNC(=O)c1ccccc1)NC1CCCc2ccccc21 (stereo not drawn) | inactive | – |
| CC(SCC(=O)Nc1ccccc1Br)c1nc2ccccc2c(=O)[nH]1 (stereo not drawn) | inactive | – |
| CCCOc1ccc(C(=O)Nc2cc(S(=O)(=O)N3CCOCC3)ccc2N2CCOCC2)cc1 | 6.81% (inactive) | – |
| CC(=O)c1ccc(S(=O)(=O)N2CCN(C(=O)c3ccc(-n4nc(C)c(Cl)c4C)cc3)CC2)cc1 | 2.19% (inactive) | – |
| O=[N+]([O-])c1cccc(/C=C/c2ccncc2)c1 | inactive | – |
| O=[N+]([O-])c1cccc(/C=C/c2ccccn2)c1 | 0.25% (inactive) | – |
| O=C(CCNS(=O)(=O)c1cccc(Cl)c1)OCC(=O)N1CCN(C(=O)c2ccco2)CC1 | 0.85% (inactive) | – |
| O=C(CC1SC(N2CCOCC2)=NC1=O)Nc1ccccc1Cl (stereo not drawn) | 2.68% (inactive) | – |
| C=CCN1C(c2ccc(Br)cc2)=CS/C1=C(\C#N)c1nnc(N2CCOCC2)n1-c1ccccc1 | 11.4% (inactive) | – |
| Cc1ccccc1CC1SC(N)=NC1=O (stereo not drawn) | 1.28% (inactive) | – |
| O=C1N/C(=N\c2ccccn2)SC1Cc1ccccc1Cl (stereo not drawn) | 4.16% (inactive) | – |
| CC(=O)/C(C#N)=C1\NC(=O)C(Cc2cc(Cl)ccc2Cl)S1 (stereo not drawn) | 3.03% (inactive) | – |
| Cc1ccccc1CC1SC(N=C(N)N)=NC1=O (stereo not drawn) | 1.59% (inactive) | – |
| O=c1c2ccccc2nc(-c2ccco2)n1-c1nc2ccccc2s1 | 1.81% (inactive) | – |
| FC(F)Oc1ccc(NC(=S)N2CCc3ccccc32)cc1 | 0.39% (inactive) | – |
| Cc1ccccc1C(=O)N1CCC(C(=O)Nc2sccc2C(N)=O)CC1 | 2.51% (inactive) | – |
| CN(Cc1ccc(O)cc1)C1CCCCC1 | 1.27% (inactive) | – |
| OCC1(CCOc2ccccc2)CCN(Cc2ccncc2)CC1 | 0.23% (inactive) | – |
| OCC1(CCOc2ccccc2)CCN(Cc2cn[nH]c2-c2ccc(F)cc2)CC1 | 2.7% (inactive) | – |
| C=CCOc1ccc(C=Nc2ccc(Cl)cc2)c(O)c1 | 0.47% (inactive) | – |
| Cc1c(C(=O)N(C)CCn2ccnc2C)oc2c(F)cccc12 | 1.03% (inactive) | – |
| CCN(CC)C(=O)c1sc(NC(=O)c2ccoc2C)c(C(=O)OC)c1C | 1.79% (inactive) | – |
| CN1CCN(CCCNC(=O)c2ccc(/C=C3\Oc4ccccc4N(Cc4ccccc4F)C3=O)cc2)CC1 | 13.6% (inactive) | – |
